Test system: Plasmodium falciparum
Assay: GSK_TCMDC: Inhibition of Plasmodium falciparum 3D7 in whole red blood cells, using parasite LDH activity as an index of growth. Test compounds present at 2uM
Assay type: functional

| Structure (SMILES) | Inhibition |
| --- | --- |
| CCN(CCO)CCc1cccc(Nc2nccc(-c3c(-c4ccc(NC(=O)C(C)(C)C)cc4)nn4ccccc34)n2)c1.Cl | 100% |
| Cc1ccc(C(=O)Nc2ccc(Nc3ccnc4cc(-c5ccccn5)ccc34)cc2O)cc1.Cl | 100% |
| Cc1cccc(-c2cc3cc(Nc4ccnc5cc(-c6nccs6)ccc45)ccc3[nH]2)c1.Cl | 100% |
| COc1cccc(-c2ccc3c(-c4cccc(S(C)(=O)=O)c4)cnc(N)c3c2)c1 | 96% |
| Cc1cccc(CNc2nc(C)cc(N[C@@H](Cc3ccccc3)C(=O)NCc3cccc(F)c3)n2)c1.O=C(O)C(F)(F)F | 100% |
| Cc1cc(NC(=O)c2cccs2)ccc1OC1CCN(Cc2ccc(C#N)cc2)C1.O=C(O)C(F)(F)F (centres undefined) | 82% |
| C=C[C@]1(C)C[C@@H](OC(=O)CNC[C@@H](O)CN2C[C@H](c3ccnc4ccc(OC)nc34)OC2=O)[C@@]2(C)[C@@H]3C(=O)CC[C@@]3(CC[C@@H]2C)[C@@H](C)[C@@H]1O | 89% |
| COc1cccc(Nc2nccc(NCC(O)c3cccc(C(F)(F)F)c3)n2)c1 (centres undefined) | 96% |
| CCCCCCNC(=O)C1Cc2c([nH]c3cc(Cl)ccc23)C2(CCN(Cc3ccccc3)CC2)N1 (centres undefined) | 90% |
| COc1c(C2CCN(CCCCNC(=O)c3ccc(-c4ccc(C(=O)C(F)(F)F)cc4)cc3)CC2)ccc2c1CCCC2 | 81% |
| N#Cc1cccc(CN2CCCN(Cc3cccc(C(=O)Nc4ccc(Cl)cc4)c3)CC2)c1.O=C(O)C(F)(F)F | 82% |
| COc1ccc(-c2cnc3ccc(NCc4ccc(S(N)(=O)=O)cc4)nn23)cc1 | 96% |
| CN1CCN(c2ccc(Nc3c(C(N)=O)cnc4cc(-c5ccoc5)ccc34)cc2)CC1.Cl | 100% |
| COc1ccc(Nc2nc(NC3CCCC3)cc(-c3ccc(OC)cc3)n2)cc1 | 86% |
| CC(C)c1ccc(NC(=O)c2ccc(NCCCN(C)Cc3ccccc3)c([N+](=O)[O-])c2)cc1 | 100% |
| O=C(Cn1c(CCc2cccc(F)c2F)cc(=O)c2ccccc21)N(Cc1ccc(-c2ccc(C(F)(F)F)cc2)cc1)C1CCN(CCN2CCOCC2)CC1.O=C(O)C(O)C(O)C(=O)O | 100% |
| CCOc1cccc2nc(NCCCNCc3ccc(Cl)c(Cl)c3)cc(NCCCNCc3ccc(Cl)c(Cl)c3)c12 | 98% |
| O=C(Nc1ccc(C(=O)Oc2ccc3ccccc3c2)cc1)N[C@@H](Cc1ccc(O)cc1)C(=O)NC1CCN(Cc2ccc(O)cc2)C1.O=C(O)C(F)(F)F (some centres undefined) | 86% |
| COC(=O)C(Cc1ccccc1)C(CSCc1ccc(OC)cc1)C(=O)N[C@@H](C(=O)OC(C)(C)C)c1ccc(C(C)(C)C)cc1 (some centres undefined) | 93% |
| Cc1cc(N[C@@H](Cc2ccccc2)C(=O)NCCOc2ccccc2)nc(NCc2ccccc2C)n1.O=C(O)C(F)(F)F | 100% |

| Structure (SMILES) | Inhibition |
| --- | --- |
| Br.CCCC1N=C(N)N=C(N)N1c1ccc(CC)cc1 (centres undefined) | 94% |
| Cl.N#Cc1ccc2c(c1)CCN(CCC1CCC(NC(=O)/C=C/c3nc4ccccc4s3)CC1)CC2 (centres undefined) | 90% |
| CCN(CC)CCNc1ccnc2[nH]c3ccc(Cl)cc3c12 | 100% |
| CCN1CCC(N(Cc2ccc(-c3ccc(C(F)(F)F)cc3)cc2)C(=O)Cn2c(SCc3cccc(F)c3F)cc(=O)c3ccccc32)C1.O=C(O)C(O)C(O)C(=O)O (centres undefined) | 90% |
| Br.Nc1ccc(-c2csc(Nc3ccncc3)n2)cc1 | 95% |
| Cc1[nH]n(-c2cccc(C(F)(F)F)c2)c(=O)c1-c1ccc(Cl)cc1 | 98% |
| CCN1CCN(c2cc(C)c3cc(NC(=O)c4ccc(Br)o4)ccc3n2)CC1 | 98% |
| CCC(C)NS(=O)(=O)c1ccc2nc(Nc3cccc(SC)c3)n(C(C)C(C)C)c2c1 (centres undefined) | 94% |
| C=C(C)CSc1nc2c(c(=O)n1Cc1ccco1)C1(CCCCC1)Cc1ccccc1-2 | 97% |
| CC1CCc2sc(-c3nnc(SC(C)C(=O)NC4CC4)o3)cc2C1 (centres undefined) | 83% |
| CCNc1c2ccc(Cl)cc2nc2ccc(OC)cc12.Cl | 99% |
| COc1ccc(CCN(C)CCOc2ccc(NC(=O)c3cc(SC)cc4c(=O)c5ccccc5[nH]c34)cc2)cc1OC | 87% |
| Cc1cc(Cl)c(S(=O)(=O)NC2CCCC2)cc1OCC(=O)NC1CCCCC1 | 97% |
| Cc1ccc(C(=O)N2CCc3cc4nccc(N5CCN6CCC[C@H]6C5)c4cc32)cc1 | 95% |
| CCCCCC(C)N/C(=N/c1ccccc1Br)Nc1ccc([N+](=O)[O-])cc1O (centres undefined) | 99% |
| COC(=O)c1ccc(NC(=O)Nc2ccc(Cn3ncc(N4CCCNCC4)c(Cl)c3=O)cc2)cc1.O=C(O)C(F)(F)F | 83% |
| Cl.NCCCCc1c(-c2ccc(Cl)c(Cl)c2)[nH]c2ccc(Cl)cc12 | 97% |
| CCCNC(=O)c1ccc(N2CCC(c3ccccc3C)CC2)nc1.O=C(O)C(F)(F)F | 86% |
| CCCCCCCN1CC[C@@H](CCCc2ccnc3ccc(OC)cc23)[C@@H](CCN)C1.O=C(O)C(=O)O | 100% |
